# ± gives the standard deviation of the averaged measurements.
# Tested on: AEK1 (Tb927.3.2440)
# Test: percent reduction in TR-FRET probe signal relative to DMSO control; higher = stronger displacement of ATP-site probe (binding)
# Settings: 1 µM; incubation time 1 h
row,SMILES,percent reduction in TR-FRET probe signal
1,Nc1cccc(S(=O)(=O)N2CCCN(S(=O)(=O)c3ccc4c(c3)OCCO4)CC2)c1,-6.38 ± 4.5%
2,"Nc1cc(C(F)(F)F)c(-c2cc(N3CCOCC3)nc(N3CCOCC3)n2)cn1 [BKM120 (NVP-BKM120, Buparlisib)]",8.62 ± 16%
3,CN1CCN(C2CCN(C(=O)Nc3cc(Oc4ccc(NC(=O)C5(C(=O)Nc6ccc(F)cc6)CC5)c(F)c4)ccn3)CC2)CC1 [Golvatinib (E7050)],0.527 ± 8%
4,O=c1c(O)c(-c2ccc(O)c(O)c2)oc2cc(O)cc(O)c12 [Quercetin],8.35 ± 5.3%
5,CCOc1ccn(-c2ccc(F)cc2)c(=O)c1C(=O)Nc1ccc(Oc2ccnc(N)c2Cl)c(F)c1,-0.77 ± 15%
6,CCOC(=O)c1cnc2ccc(-c3cncc(NS(=O)(=O)c4ccccc4)c3)cn12,-3.6 ± 8.8%
7,CCN(CC)CCNC(=O)c1c(C)[nH]c(/C=C2\C(=O)Nc3ccc(F)cc32)c1C.O=C(O)C[C@H](O)C(=O)O [Sunitinib Malate],14.7 ± 14%
8,COc1cc2ncnc(Oc3ccc(CC(=O)Nc4cnn(C(C)C)c4)cc3)c2cc1OC,5.15 ± 13%
9,O=C1NC(=O)/C(=C/c2ccc3c(c2)OC(F)(F)O3)S1,-3.7 ± 5.9%
10,CCCCCCCCCCCCc1ccc(S(=O)(=O)Nc2nncs2)cc1,11.2 ± 4.2%
11,NC(=O)c1ccc(N(C(N)=O)c2c(F)cccc2F)nc1-c1ccc(F)cc1F,-4.77 ± 9.4%
12,CO[C@H]1CC[C@H](N2C(=O)CNc3ncc(-c4ccc(C(C)(C)O)nc4)nc32)CC1,-4.45 ± 1.6%

# — the supplement of paper PMC10720658
